This is a sample that favours compounds with a hit; in the whole collection about 3.5% have one here.
TEAD-YAP block: TEAD-YAP interaction inhibition | HEK-TIYL cells, TEAD-Gal4/YAP UAS-luciferase luminescence | inhibition, % at 9.12 µM | 640,000 tested, 1.4% active; in the data active = inhibition above about 32%;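 note: 0% = median of test compound wells and 100% = reference inhibitor wells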
MITF inh: blocks human microphthalmia-associated transcription factor | AID 1259374 | inhibition, % at 2.6 µM | AlphaScreen MITF homodimerization, bead proximity signal | O75030 | 650,000 tested, 0.91% active; in the data active = inhibition above about 50%;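 note: 0% = vehicle wells with protein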
FBW7 act: activators of human E3 ligase FBW7. AlphaScreen FBW7–phospho-cyclin E peptide binding, activator screen. AID 1259310. 650,000 tested, 0.13% active. normalized activity (activation), % at 26.1 µM. Q969H0; in the data active = normalized activity above about 1.9%;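 note: purified mutant Fbw7 with reduced substrate affinity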
GPR151 ag: activates the human receptor GPR151; Q8TDV0; PathHunter beta-arrestin GPR151 cells, luminescence; activation, % at 11.2 µM; 650,000 tested, 1% active; in the data active = activation above about 4.9%;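 note: 0% = median of compound wells and 100% = cells with positive control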
Target sequence (Q8TDV0 whole entry, looked up): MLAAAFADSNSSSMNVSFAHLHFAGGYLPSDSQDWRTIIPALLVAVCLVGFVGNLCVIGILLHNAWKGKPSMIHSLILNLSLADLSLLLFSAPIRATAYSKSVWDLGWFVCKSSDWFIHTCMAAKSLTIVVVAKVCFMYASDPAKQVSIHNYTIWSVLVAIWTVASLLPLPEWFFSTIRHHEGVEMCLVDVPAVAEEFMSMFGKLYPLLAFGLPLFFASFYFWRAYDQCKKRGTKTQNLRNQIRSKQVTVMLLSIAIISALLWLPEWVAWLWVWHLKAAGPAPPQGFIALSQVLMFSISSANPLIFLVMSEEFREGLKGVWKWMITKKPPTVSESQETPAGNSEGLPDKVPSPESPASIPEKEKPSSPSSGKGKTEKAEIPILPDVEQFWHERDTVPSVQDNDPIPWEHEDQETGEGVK
Active calls of the source: *; ! = repeats disagree.

SMILES	TEAD-YAP block	MITF inh	FBW7 act	GPR151 ag
COC(CNS(=O)(=O)c1ccc(Oc2ccc(S(=O)(=O)NCC(OC)OC)cc2)cc1)OC	49*	-9	0	2
Cc1cc2nc(N3CCC(NCCCn4nnc5ccccc54)CC3)nc(C)c2cc1C	6	1	0	0
Cc1ccccc1-c1ccc(N2CCN(C(=O)C3CCN(S(C)(=O)=O)CC3)CC2)nn1	-18	-10	0	1
COCCOC(=O)C1=C(C)OC(N)=C(C#N)C1c1ccccc1C (stereo unspecified)	3	1	0	1
Nc1nc2c(s1)CCc1c-2cnn1-c1ccccc1	45*	-3	0	-1
COC(=O)c1nn(-c2ccc(-c3ccccc3)cc2)cc1O	81*	15	0	-6
Cc1ccc(C)n1-c1cc(C(=O)O)ccc1Cl	6	76*	-1	-1
Cc1ccc(-c2c(Nc3cccc(C)c3)c(=O)c2=O)cc1	-9	11	0	2
CCOC(=O)CNC(=O)c1sc2ncnc(N3CCN(c4ccccn4)CC3)c2c1C	21	3	0	2
Cc1ncn(-c2ccc(Nc3nccc(-c4cncc(N5CCC(O)CC5)c4)n3)cc2)n1	74*	5	0	0
Cc1ccc(NC(=O)Cn2cnc3ccccc3c2=O)c(Br)c1	-7	-19	0	-1
CCCOC(=O)c1cccc(NC(=O)COc2ccccc2Br)c1	50*	7	0	0
CCCCC(=O)OCCN1C(=O)c2cccc3c(N4CCOCC4)ccc(c23)C1=O	-23	-31	3.4*	1
CCOC(=O)N1CCN(Cc2cccc3ccccc23)CC1	0	-21	1	0
c1c2c(cc3sc(N4CCOCC4)nc13)OCCO2	69*	15	0	-6
O=C(c1ccc2c(c1)OCO2)N1CCCCCC1	-1	16	0	1
Cc1cc(C)n(Cc2cccc(F)c2)c(=O)c1C#N	3	0	0	0
Cc1c(C(=O)N2CCN(Cc3ccccc3)CC2)sc2ncnc(N3CCN(c4ccccn4)CC3)c12	37*	-10	0	3
CCOCCCNC(=O)CCCOc1ccc(Cl)cc1Cl	0	-5	0	0
O=C(N/C(=C/c1ccc(Br)cc1)C(=O)N1CCCCCC1)c1ccccc1F	-2	4	0	-2
CCC(C)(C)c1ccc(OCCCC[n+]2cccc(C)c2C)c(C(C)(C)CC)c1	88*	-15	0	1
N=C1/C(=C/c2cccn2-c2cc([N+](=O)[O-])ccc2Cl)C(=O)N=C2SC=CN12	36*	8	0	-1
CNC(=O)c1cc(F)ccc1Nc1cc(Nc2ccc(N3CCCC3=O)cc2)ncc1C(F)(F)F	32	-7	0	1
CCOC(=O)c1ccc(NC(=O)c2ccc3c(c2)OCCO3)cc1	35*	6	0	0
N[C@H](Cc1cccc(F)c1)c1nc2ccc(-c3cn[nH]c3)cc2c(=O)[nH]1	68*	8	-1	1
SMILES	TEAD-YAP block	MITF inh	FBW7 act	GPR151 ag
CCOC(=O)C1=C(c2ccccc2)Nc2ncnn2C1c1ccccc1[N+](=O)[O-] (stereo unspecified)	-3	11	0	0
C=CCN(CC=C)C(=O)CS(=O)CC(=O)Nc1c(C)cc(C)cc1C (stereo unspecified)	2	-21	0	1
CSc1nnc(NC(=O)c2ccccc2[N+](=O)[O-])s1	-18	1	0	-1
CCCC[n+]1ccc(/C=C2\C=Cc3ccccc3N2CC)c2cc(C)ccc21	92*	72*	-1	1
O=C(Nc1ccc2c(c1)CN(C(=O)CN1CCOC1=O)CC2)c1ccccc1Cl	3	-8	0	0
Cc1ccc(-c2nnc(Cn3c(C)nc4ccccc43)o2)cc1	58*	-16	0	-1
COc1cc(/C=C2\SC(NC(C)=O)=NC2=O)ccc1OCc1ccc([N+](=O)[O-])cc1	-14	-1	0	1
Cc1ccc(C)c(NC(=O)CCC(=O)Nc2cc(C)ccc2C)c1	-4	7	0	0
O=C(O)c1cnn2c1NCN(Cc1ccc(F)cc1)C2	1	-9	0	0
COc1ccc2nc(-c3ccc(NS(=O)(=O)c4cc(C)c(OC)cc4C)cc3)cn2n1	-13	0	0	2
CN1CCN(CCC(=O)N/N=C/c2ccc(O)cc2O)CC1	1	-77	0	0
Cn1nc(CC(=O)Nc2cccc(C(F)(F)F)c2)c2ccccc2c1=O	42*	1	0	3
COCc1nc(Cn2cnc3cc(C)c(C)cc32)no1	-3	-2	0	0
CC(=O)N(C1=C(N(C)C)C(=O)c2ccccc2C1=O)c1cccc(F)c1	95*	13	-1	-7
Cc1ccc(S(=O)(=O)N2CCN(C(=O)Oc3ccccc3)CC2)cc1	2	-4	0	2
Cc1ccc(N2C(=O)c3cccc(N)c3C2=O)c(C)c1	33*	-7	0	1
CN1CCN(c2ncn(-c3ccc(Nc4ncc(F)c(-c5cccc(N6CCOCC6)c5)n4)cc3)n2)CC1	62*	17	0	1
Cc1nc2ccc3nc(NC(=O)c4ccco4)sc3c2s1	-48	-20	26*	1
Nc1nonc1-c1nc2ccccc2n1CC(=O)Nc1ccccc1F	54*	1	0	1
CCOc1cc(C(NC(C)=O)c2cc([N+](=O)[O-])c3cccnc3c2O)ccc1O (stereo unspecified)	6	85*	0	0
COc1ccc(Cl)cc1C(=O)Oc1coc(CSc2nc(C)cs2)cc1=O	2	-4	0	0
COc1cc(OC)c(N(C)C(=O)Cn2c(=O)oc3ccccc32)cc1Cl	-10	-1	0	0
O=C(NCCn1nc(-c2ccco2)ccc1=O)C1CCCC1	-1	10	0	0
Cc1ncn(-c2ccc(Nc3ncc4cccc(-c5cccc(F)c5)c4n3)cc2)n1	0	12	0	-1
CC(=O)c1ccc(NC2=C(N3CCCCC3)C(=O)c3ccccc3C2=O)cc1	-4	3	0	-2
SMILES	TEAD-YAP block	MITF inh	FBW7 act	GPR151 ag
Cc1ccc(NC(=O)CCOc2ccccc2)cc1Cl	-23	10	2.4*	0
O=S(=O)(O)c1ccc(N/N=C/C2=C(N3CCOCC3)C(=C\c3ccccc3)/CC2)cc1	0	-5	0	-1
CCc1ccccc1NC(=O)CSC1=C(C#N)C(c2ccc(C)o2)C2=C(CCCC2=O)N1 (stereo unspecified)	55*	-3	0	-1
O=C(c1cc(-c2ccccc2)nc2ccccc12)N1CCN(c2ccccc2)CC1	7	-5	0	0
CCOC(=O)C1=C(C)NC2=C(C(=O)CC(C)(C)C2)C1c1cccc(OC)c1O (stereo unspecified)	11	4	1.9*	-1
COc1cc(C(=O)N/N=C/c2cc(Br)cc(Cl)c2O)cc(OC)c1OC	58*	27	-1	1
Cc1cc(-c2nc3ccccc3s2)ccc1N	81*	3	0	-8
c1ccc(-c2cc(N3CCN(c4ccccn4)CC3)nc(-c3ccccn3)n2)nc1	71*	107*	-1	1

High-throughput results from PubChem.
